# Many of the other results were omitted from the sample, so hits are more common in it than they were.
# CHX counter: affects cycloheximide protein synthesis inhibition readout, counter-screen. cell reporter, cycloheximide protein synthesis inhibition counterscreen. max response, %. 12% of 300,000 active. AID 2314; in the data active = max response mostly above about 13%, no sharp cut-off; inactive = mostly below about 14%; note: read at 38.3 µM for the half of the compounds with a filed dose; 0% is about no effect
# AmpC detergent: blocks E. coli AmpC beta-lactamase in detergent assay; P00811; AmpC hydrolysis of nitrocefin, absorbance 480 nm, 0.01% Triton; Potency, µM (series often up to 114 µM), without a hit: at the highest dose activity change, negative = inhibition, hits mostly inhibitors; 0.041% of 370,000 active; AID 485294;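 note: potency is the fitted concentration of half-maximal effect; 0% = no-compound wells and -100% = no-enzyme wells; nearly all actives have a fitted effect of over 25% in size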
# Target sequence (P00811 whole entry, looked up): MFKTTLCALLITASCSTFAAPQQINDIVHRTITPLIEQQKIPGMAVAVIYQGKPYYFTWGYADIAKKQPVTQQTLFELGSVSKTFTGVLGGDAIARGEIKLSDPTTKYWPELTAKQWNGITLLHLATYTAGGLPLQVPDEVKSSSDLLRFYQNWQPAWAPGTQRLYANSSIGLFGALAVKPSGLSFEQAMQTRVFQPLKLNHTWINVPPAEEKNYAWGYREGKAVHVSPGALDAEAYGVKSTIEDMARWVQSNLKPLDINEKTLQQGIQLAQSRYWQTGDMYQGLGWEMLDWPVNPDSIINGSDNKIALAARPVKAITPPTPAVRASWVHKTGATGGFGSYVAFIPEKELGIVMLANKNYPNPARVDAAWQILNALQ
#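 AmpC (5.3 nM in the dispensed reagent) in 20 mM phosphate pH 7.0 with 0.01% (detergent screen) or 0.0001% Triton X-100 was preincubated with compounds for 15 min at room temperature. Nitrocefin was then added from an 800 uM solution, and hydrolysis was followed at 480 nm.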
# NS1 inh: influenza NS1 inhibition; Potency, µM (top dose mostly 46.1 µM), without a hit: top-dose activity, positive = more growth; 0.4% of 270,000 active; calls by dose curve; note: potency is the fitted concentration of half-maximal effect; actives are rising curves; nearly all actives have a fitted effect of over 50% in size
#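 A cell-based growth assay was used: compounds that relieve NS1-induced slow growth of budding yeast raise OD600. Assay medium was yeast nitrogen base with ammonium sulphate and -URA supplement, pH 6.0, with 2% galactose.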
# AmpC no deterg: blocks E. coli AmpC beta-lactamase in detergent-free assay; P00811; AmpC nitrocefin hydrolysis, absorbance 480 nm, 0.0001% Triton; Potency, µM (doses to about 57.1 µM), inactives show top-dose activity change, negative = inhibition, hits mostly inhibitors; 0.52% of 330,000 active; AID 485341;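 note: potency is the fitted concentration of half-maximal effect; plate controls were no compound for no effect and no enzyme for full effect; nearly all actives have a fitted effect of over 20% in size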
#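 20 mM phosphate pH 7.0 + 0.01% (detergent screen) or 0.0001% Triton X-100; 5.3 nM AmpC reagent; cpd preinc 15 min RT; nitrocefin (800 uM stock) to start; A480 q20 s × 4 min; Activity was normalised to no-enzyme and no-compound control wells.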
# Shiga toxin inh: blocks Shiga toxin action in Vero cells | Vero cells, Shiga toxin protein synthesis inhibition reporter | inhibition, % at 38.7 µM | 9.2% of 290,000 active | AID 2315; in the data active = inhibition mostly above about 28%, no sharp cut-off; inactive = mostly below about 43%; note: 0% is about no effect
# Numbers without * were called inactive; ? = inconclusive; . = not tested or not shown; + = active, no number. Unless noted, calls come from the whole dose curve; as a rule, active = well fitted curve in the direction sought with a large enough effect; inconclusive = small, poorly fitted or top-dose-only effect, or another doubt; inactive = no such curve, though single readings can be large; an effect the other way counts as inactive or inconclusive.
SMILES,CHX counter,AmpC detergent,NS1 inh,AmpC no deterg,Shiga toxin inh
NC(=O)Cc1ccc(C(=O)c2ccc(F)cc2)s1,25.4*,-2.7%,.,-15.6%,19.8
O=C(CSc1ccc(-c2ccccn2)nn1)c1ccccc1,49.0*,6.7%,.,-20.8%,87.5*
O=C(Nc1ccnn1C1CCN(C2CCC2)CC1)c1ccccc1,0.5,?,-6.6%,-10.2%,-5.7
CC(C)c1ccc(/C=C/C(=O)NC2CCCCC2)cc1,13.3,0.5%,8.9%,-32.4%,14.5
Cc1c(N(C)C)nc2ccccc2c1N,-4.8,-12.4%,3.2%,-19.3%,-11.3
O=C(Cc1cccs1)NCc1ccc(Cl)cc1,15.1*,?,-2.9%,-13.4%,15.2
Cc1cccc(-n2ncc3c2CCCC3NC(=O)C2=CC(=O)CC(C)(C)O2)c1C (stereo not drawn),2.6,?,4.4%,49.4%,1.3
CC1CCN(C(=O)c2cc3c(ccc4ccccc43)o2)CC1,19.8*,-16.4%,-82.8%,-14.7%,76.7*
O=C(NCCc1ccccc1)c1ccc2c(c1)CCN2S(=O)(=O)c1ccc(Cl)cc1,.,0.1%,.,.,.
COc1ccc(N2C(=O)/C(=C\c3ccco3)N=C2SCC(=O)NC(C)C)cc1Cl,1.7,-2.7%,23.3%,-28.0%,7.4
Clc1ccc(-n2ncc3c(NCc4cccnc4)ncnc32)cc1Cl,34.3*,2.3%,0.2%,-18.7%,27.4
COc1cccc(C(=O)NC2C(=O)N3C(C(=O)O)=C(COC(C)=O)CSC23)c1 (stereo not drawn),.,?,.,-25.6%,.
O=C(CCc1nc2ccccc2[nH]c1=O)OCc1ccc(S(=O)(=O)N2CCOCC2)cc1,-3.1,-12.6%,-9.8%,-5.5%,-2.7
CCC(=O)NC(=S)Nc1ccc(NC(=S)NC(=O)c2ccccc2)cc1,2.4,2.7%,-0.8%,-24.0%,15.1
C=CCN(CC=C)c1cnn(-c2nc3ccccc3[nH]2)c(=O)c1Cl,27.1*,-0.1%,-90.5%,0.8%,88.6*
C=CCN(CC=C)CCOc1ccccc1,-2.6,-3.2%,5.6%,0.5%,-10.9
Cc1cc(C)c2c(N)c(C(=O)c3ccc(Cl)c(Cl)c3)sc2n1,21.4,-11.2%,.,-12.1%,81.6*
O=C(N/N=C/c1ccc(Cl)cc1Cl)Nc1ccccc1,9.2*,1.4%,-11.0%,-29.7%,28.4
c1ccc(CSc2ncnc3sccc23)cc1,13.9,-6.2%,-0.7%,-24.6%,52.4*
Cc1ccc2nc(-c3ccc(NC(=O)C(C)N4C(=O)c5ccccc5C4=O)cc3)sc2c1 (stereo not drawn),93.1*,-3.9%,9.2%,-47.7%,50.8*
COc1ccc(CCN2C(=O)CC(Cc3ccccc3)C2=O)cc1OC (stereo not drawn),-1.5,3.1%,2.6%,31.8%,-14.7
NC(=O)c1nsc(C(=O)N(c2cccc(F)c2)C(C(=O)NC2CCCC2)c2ccc(O)cc2)c1N (stereo not drawn),7.3,4.3%,7.6%,-27.7%,43.7
c1ccc(SCCOCCN2CCOCC2)cc1,14.8*,3.2%,14.6%,7.9%,25.1
COc1ccc(-c2csc(N3CCC(C(N)=O)CC3)n2)cc1,.,?,.,39.0%,.
Cc1ccc(N2C(=O)NC(=O)/C(=C\C=C\c3ccco3)C2=O)cc1,61.0*,6.4%,9.8%,-32.6%,56.3*
SMILES,CHX counter,AmpC detergent,NS1 inh,AmpC no deterg,Shiga toxin inh
CCCNC(=O)CNC(=O)c1ccc(C#N)cc1,.,.,.,-3.5%,.
CCc1ccc2oc(-c3cc(NC(=O)C(C)C)cc(C)c3O)nc2c1,.,-0.2%,.,.,.
COc1cc(/C=C2/C(=N)N3C(=NC2=O)SN=C3S(C)(=O)=O)ccc1OS(=O)(=O)c1ccccc1,7.7,1.0%,13.4%,?,44.5*
Cc1ccc(CNC(=O)Cn2cnc3c(NC(=O)OCc4ccccc4)ncnc32)o1,.,2.2%,.,-0.2%,.
O=C(Cn1cnc2ccccc21)c1ccccc1,2.0,?,13.4%,-8.8%,18.6
Cn1nc(-c2ccccc2)c2ncc(C(F)(F)F)cc21,6.5,2.0%,.,-13.4%,-16.8
O=c1c(-c2ccc(Br)cc2)[n+]([O-])c2ccccc2n1OCc1ccccn1,0.4,-4.8%,1.6%,-37.9%,22.8
CCOC(=O)N1CCN(C(=O)CS(=O)(=O)c2cn(Cc3ccccc3Cl)c3ccccc23)CC1,-1.2,?,7.1%,3.98µM*,-6.0
CCn1ncc(Cl)c1C(=O)NC(C)c1ccccc1 (stereo not drawn),-1.9,2.0%,0.9%,0.355µM*,11.9
O=C(Nc1cccc(S(=O)(=O)NCc2ccco2)c1)c1cc(-c2ccc(F)cc2)nc2ccccc12,38.7*,1.1%,?,-38.6%,69.6*
Cc1[nH]n(C(N)=S)c(=O)c1N=Nc1cccc(C(F)(F)F)c1,17.0,2.1%,-2.1%,-21.1%,32.5*
COc1ccc(/C=N/n2c(C)nc3ccccc3c2=O)cc1,-1.6,?,-10.7%,-8.7%,38.4
CCCN1/C(=C2/SC(=S)N(CC)C2=O)C=Cc2ccccc21,-4.9,?,7.7%,-15.7%,4.7
O=C(/C=C/c1ccc(Cl)cc1)NCc1cccs1,53.2*,-5.5%,-6.1%,-16.0%,91.7*
CC(/C=N/NC(=O)c1cc(C2CC2)[nH]n1)=C\c1ccccc1,9.5*,0.6%,-0.4%,-3.5%,24.1
CCOC(=O)c1c(C)[nH]c(N=Nc2ccccc2C)c1C,38.1*,10.1%,-31.8%,34.0%,80.6*
CC(C)(C)c1nnc(N/N=C/c2ccccc2O)n(N)c1=O,-2.5,2.6%,-33.9%,-38.0%,-1.8
COc1ccccc1-c1cc(C(=O)NCCN2CCOCC2)no1,1.1,-4.1%,-10.9%,1.0%,10.7
COc1ccc(CNCC2COc3ccccc3O2)cc1 (stereo not drawn),21.7*,-7.5%,3.5%,-24.6%,27.5
Oc1ccc(/C=N/Nc2ncc(Br)cn2)c(O)c1,76.3*,-4.4%,-4.0%,-48.8%,115.3*
O=C(/C=C/c1cccnc1)c1ccccc1O,-1.4,-9.5%,-82.8%,-18.2%,-14.6
CCOC(=O)c1ccc(NC(=O)c2cc3ccccc3o2)cc1,32.4*,-12.7%,-69.8%,-21.4%,41.2*
COc1c(-c2ccc(O)c(O)c2)oc2cc(O)cc(O)c2c1=O,+,0.3%,-2.1%,-51.4%,12.6
COc1ccc(NCc2cccn2-c2nnc(N3CCOCC3)s2)cc1OC,.,1.2%,.,.,.
COc1ccc2[nH]cc(CCNC(=O)CCC3CCCCC3)c2c1,-4.3,?,15.9%,-35.0%,-2.8
CC(=O)c1cccc(CN2CCC(C(=O)Nc3ccc(-c4cccc(C)c4)cc3)CC2)c1,-1.8,?,-29.6%,95.2%,3.0

# Screening data as filed in PubChem.
